This is part of a sample that, as a whole, favours compounds with a hit. Of some 83,000 tested, about 20% had one in any assay.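 Cells were grown in 96-well plates and exposed to the test compound at a single concentration for 48 hours; results are reported as percent growth, with values below 10 considered active.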 Unmarked numbers belong to inactive results. The source made the active and inactive calls.
Columns and labels:
Assay in all cases: NCI-60 one-dose screen, 48 h (100 = growth as untreated, 0 = no growth, -100 = all killed)
Settings in all cases: 10 µM unless noted
HCT-15 colon = tested on: HCT-15 colon
HT29 colon = tested on: HT29 colon
SNB-75 CNS = tested on: SNB-75 CNS
U251 CNS = tested on: U251 CNS
PC-3 prostate = tested on: PC-3 prostate
SK-MEL-5 melanoma = tested on: SK-MEL-5 melanoma
UACC-62 melanoma = tested on: UACC-62 melanoma
LOX IMVI melanoma = tested on: LOX IMVI melanoma
SK-MEL-28 melanoma = tested on: SK-MEL-28 melanoma
SK-MEL-2 melanoma = tested on: SK-MEL-2 melanoma
EKVX NSCLC = tested on: EKVX NSCLC
SN12C renal = tested on: SN12C renal
UO-31 renal = tested on: UO-31 renal
TK-10 renal = tested on: TK-10 renal
ACHN renal = tested on: ACHN renal
CAKI-1 renal = tested on: CAKI-1 renal
A498 renal = tested on: A498 renal
CCRF-CEM leukemia = tested on: CCRF-CEM leukemia
MOLT-4 leukemia = tested on: MOLT-4 leukemia

Row | SMILES | growth (HCT-15 colon) | growth (HT29 colon) | growth (SNB-75 CNS) | growth (U251 CNS) | growth (PC-3 prostate) | growth (SK-MEL-5 melanoma) | growth (UACC-62 melanoma) | growth (LOX IMVI melanoma) | growth (SK-MEL-28 melanoma) | growth (SK-MEL-2 melanoma) | growth (EKVX NSCLC) | growth (SN12C renal) [%] | growth (UO-31 renal) | growth (TK-10 renal) | growth (ACHN renal) | growth (CAKI-1 renal) | growth (A498 renal) | growth (CCRF-CEM leukemia) | growth (MOLT-4 leukemia)
1 | CC(=O)OC1Oc2cc(C)c(C)cc2-c2oc(=O)c(-c3cc4ccc(N(C)C)cc4oc3=O)cc21 (configuration not stated) | 100% | 100% | 69% | 115% | 61.9% | 49.8% | 61.6% | 101% | 115% | 92.4% | 41.5% | 84.2 | 51.4% | 89.6% | 103% | 65.4% | 57.8% | 54.9% | -17.4% (active)
2 | Cc1ccc2c(c1)C(=O)c1c-2c(OCCCN(C)C)nc2ccccc12 | -17.8% (active) | -33% (active) | 38.5% | 4.38% (active) | 18.6% | 28.5% | -66% (active) | -71.9% (active) | -54% (active) | 44.7% | 28.4% | 19.4 | 3.12% (active) | 37.2% | -6.51% (active) | 24.2% | 33.3% | 19.3% | -10.5% (active)
3 | OCCNCCNc1c2ccccc2nc2ccccc12 | 97.2% | 58% | 93.3% | 55.3% | 87.5% | 88.4% | 66.6% | 37.8% | 114% | 68.5% | 109% | 52.2 | 65.4% | 82.7% | 65.3% | 94.9% | 83% | 65.4% | 16.7%
4 | COc1ccc(CCN2CCCn3c2nc2ccccc2c3=O)cc1 | 22.2% | 11.8% | 17.5% | 29% | 42% | 15.5% | 26.5% | 15.1% | 49.6% | 51.1% | 45.7% | 45 | 41.1% | 69.3% | 40.4% | 41.7% | -3.97% (active) | 21.1% | 18.5%
5 | CCN(CC)CCCNc1cc(OC)cc2nc3cc(Cl)ccc3nc12 | -11.9% (active) | -9.49% (active) | -2.74% (active) | 4.3% (active) | 2.49% (active) | -99.5% (active) | -80.6% (active) | -58.7% (active) | -79.1% (active) | 3.9% (active) | 0.555% (active) | 13.1 | -86.7% (active) | -15.5% (active) | 3.95% (active) | -78.7% (active) | 14.3% | 19.9% | -26.2% (active)
6 | Cc1cc2cc3cc(C)c(N(C)C)cc3nc2cc1N(C)C | 71.6% | 15.9% | 26.6% | 15.4% | 4.41% (active) |  | 58.5% | 24% | 40.6% | -31.8% (active) | 34.6% | 15.3 | 59.1% | -14.6% (active) | 39.1% | 43.7% | 52.8% | 17.3% | 29.1%
7 | OCC1C2C=CC(C2)C1CO (configuration not stated) | 110% | 97.6% | 75.8% | 100% | 79.5% | 130% | 107% | 101% | 107% | 114% | 102% |  | 93.1% | 112% | 105% |  | 92.5% | 126% | 97.9%
8 | COc1ccc2c(c1)C(=O)/C(=C/c1cccc(OCC(=O)Nc3nc4c(s3)CCCC4)c1)O2 | -15.7% (active) | -74.3% (active) | 19% | 41.9% |  | -14% (active) | 79.1% | -70.3% (active) | 38.1% | -67.3% (active) | -72.6% (active) | 28.7 | -78.2% (active) | -69.6% (active) | -73.4% (active) | -83.5% (active) | 92% | -0.645% (active) | -47.8% (active)
9 | O=c1cc(-c2ccccc2)[nH]c2ccccc12 | 17.5% | 15.3% | 30% | 27.2% | 27.1% | 29.4% | 64.5% | 57.7% | 62.4% | 55.8% | 50.5% |  | 46.6% | 11.4% | 48.8% | 47.4% | 47.6% | 15.2% | 32%
10 | CNC(=O)c1cc(Oc2ccc3nc(NC(=O)Nc4ccc(N5CCC(N(C)C)CC5)cc4)sc3c2)ccn1 | 74.8% | 20.1% | 86.4% | 57.6% | 95.1% | 86.1% | 99.2% | 69.9% | 87.7% | 117% | 115% | 92.3 | 87.7% | 115% | 74.1% |  | 81.6% | 66.5% | 61.4%
11 | O=c1c2c3c(sc2n2c(CCl)nnc2n1Cc1ccccc1)CCCC3 | -89.4% (active) | -100% (active) | -61.3% (active) | -99.2% (active) | -100% (active) |  | -72.8% (active) | -100% (active) | -100% (active) | -83.1% (active) | -35.4% (active) |  | -83.2% (active) | -93.6% (active) | -100% (active) | -100% (active) | 92.5% |  | -18.4% (active)
12 | CC1=NNC(=O)C1C (configuration not stated) | 98.7% | 109% | 91.4% | 105% | 108% | 103% | 94.5% | 99% | 106% | 99.8% | 102% |  | 88.2% | 377% | 103% | 81.5% | 88.6% | 97.1% | 145%
13 | C=CC[N+]1(CCO)CCN=C1CCCCCCCCCCCCC (configuration not stated) | -74.5% (active) | -92.2% (active) | -78.3% (active) | -87.8% (active) | -29.9% (active) |  | -96.5% (active) | -87.9% (active) | -69.5% (active) | -64.2% (active) | -29.4% (active) |  | -60.7% (active) | -87% (active) | -91.9% (active) | -47.7% (active) | 82.6% | -40.6% (active) | -42.6% (active)
14 | O=C1OC2C(I)C3CC2C1C3c1ccccc1 (configuration not stated) | 105% | 98.7% | 73.5% | 104% | 93.8% | 108% | 93.1% | 93.4% | 105% | 128% | 129% |  | 95.8% | 145% | 102% |  | 114% | 110% | 102%
15 | Nc1c(C(=O)Nc2ccccc2Cl)sc2nc3c(cc12)CCCCCC3 | 25.8% | 9.39% (active) | -20.3% (active) | 42% | 77.5% | 32.6% |  | 51% | 57.9% | 46.2% |  |  | -8.93% (active) | 24.2% | 10.1% | 57.7% |  | 25.5% | 39.8%
16 | CCCCN(CC)CCCCCCCCCCN1CCCc2cc(OC)ccc21 | 38.1% | 19.2% | 93.2% | 87.4% | 29.9% | 92.1% |  | 15% | 119% | 92.8% | 34.5% |  | 24.4% | 87.8% | 76.7% | 6.91% (active) | 75.9% | 7.28% (active) | -19.6% (active)
17 | C=CCSc1nnc(-c2ccc(C(C)(C)C)cc2)n1-c1cccc(C(F)(F)F)c1 | 17.7% | 26.3% | 80.5% | 32.6% | 16.6% | 37.4% | 42.4% | 47.1% | 67.8% | 46.7% | 22.2% | 29.4 |  | 51.1% | 36.3% | 32.3% | 84.7% | 24.2% | 21.8%
18 | COc1ccc(Cl)cc1Nc1nc(C(F)(F)F)ccc1C(=O)N/N=C/c1cccnc1 | 29.1% | 49.6% | 67.1% | 40.4% | 43.7% |  | 50.9% | 36.3% | 59.9% | 39% | 48.5% | 62.7 | 41.5% | 49% | 36.7% | 43.2% |  | 13% | 2% (active)
19 | CCc1ccc(C(c2ccc(CC)cc2)C(Cl)(Cl)CCl)cc1 | 89.7% | 76.8% | 80.6% | 89% | 80.5% | 90% | 88.2% | 93.6% | 92.4% | 94.2% | 95.8% |  | 84.1% | 109% | 97.6% | 96.6% | 81.7% | 114% | 84.4%

— PubChem BioAssay (NCI)
